Records with an inconclusive call do not appear. Activity calls are given as the source filed them. Calls follow the shape of the dose curve; as a rule, active = well fitted curve in the direction sought with a large enough effect; inconclusive = small, poorly fitted or top-dose-only effect, or another doubt; inactive = no such curve, though single readings can be large; an effect the other way counts as inactive or inconclusive. Square brackets hold non-standard residues; d marks the D form. Peptide text beside a SMILES is read from it. ξ: configuration not given here. ξPhe(βξ-Me) = CC(c1ccccc1)C(N)C(=O)O; GABA = NCCCC(=O)O
What was measured:
[1] = molecular target: Cellular tumor antigen p53 (Homo sapiens) (UniProt P04637); assay: Primary qHTS for small molecule compounds that upregulate eGFP-tagged delta133p53alpha (in N-terminal) cells. (AID 2060322); conditions: NCI-H358 eGFP-delta133p53alpha fluorescence, 24 h; activation: active compounds read high;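 also: cells pre-induced with doxycycline then dosed without doxycycline; 0% = DMSO vehicle and 100% = reference activator; nearly all actives have a fitted effect of over 75% in size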
In short: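 NCI-H358 cells pre-induced 24 h with 10 ng/ml doxycycline for eGFP-delta133p53alpha, plated dox-free and exposed 24 h at 37C to titrated compounds. Fixed, Hoechst-stained; gated GFP peak intensity by laser scanning cytometry, normalized to DMSO (0%) and 57.5 uM 5-azacytidine (100%).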

[2] = molecular target: Aldehyde dehydrogenase, mitochondrial (Homo sapiens) (UniProt P05091); assay: qHTS for Inhibitors of the Aldehyde Dehydrogenase Family (ALDH2) Primary screen (AID 2061308); conditions: ALDH2 enzyme inhibition qHTS, 1536-well; series mostly up to 56 µM;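 also: plate controls were vehicle for no effect and reference inhibitor for full effect; nearly all actives have a fitted effect of over 55% in size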
[3] = molecular target: Retinaldehyde dehydrogenase 3 (Homo sapiens) (UniProt P47895); assay: qHTS for Inhibitors of the Aldehyde Dehydrogenase Family (ALDH1A3) Primary screen (AID 2061315); conditions: ALDH inhibition qHTS; series mostly up to 56 µM;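 also: plate controls were DMSO vehicle for no effect and reference inhibitor for full effect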

Sequence of Cellular tumor antigen p53 (Homo sapiens) (P04637 whole entry, looked up): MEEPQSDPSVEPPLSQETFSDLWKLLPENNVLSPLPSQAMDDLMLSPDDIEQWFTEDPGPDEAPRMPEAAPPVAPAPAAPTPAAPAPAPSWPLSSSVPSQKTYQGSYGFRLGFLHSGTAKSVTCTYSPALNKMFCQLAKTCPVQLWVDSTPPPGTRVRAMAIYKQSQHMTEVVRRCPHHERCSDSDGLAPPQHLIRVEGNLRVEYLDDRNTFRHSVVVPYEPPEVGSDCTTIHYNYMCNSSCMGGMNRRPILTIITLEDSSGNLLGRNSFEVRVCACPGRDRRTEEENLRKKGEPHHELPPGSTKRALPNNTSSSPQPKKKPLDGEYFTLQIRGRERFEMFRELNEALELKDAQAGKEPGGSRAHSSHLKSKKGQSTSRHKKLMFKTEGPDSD

CC(C)(C)NS(=O)(=O)c1cncc(-c2cc(F)c3nc(N)nn3c2)c1
inactive: activation [1] 5.36% | Potency [2] | Potency [3]

CC(O)C(O)/C=C/C=C/C(=O)O[C@@H]1C=C2COC(=O)[C@]2(O)[C@@]2(C)CCCC(C)(C)C12 (stereo not given in full)
inactive: activation [1] -18.3% | Potency [2] | Potency [3]

COc1cc(/C=C/C(=O)OC2CC(OC(C)=O)C(OC(C)=O)C3C2CCC2C(=O)OC(c4ccoc4)CC23C)ccc1O[C@@H]1O[C@H](CO)[C@@H](O)[C@H](O)[C@H]1O (stereo not given in full)
inactive: activation [1] -16% | Potency [2] | Potency [3]

C[C@H]1C[C@H]2[C@@H]3CCC4=CC(=O)C=C[C@]4(C)[C@@]3(F)[C@@H](O)C[C@]2(C)[C@@]1(O)C(=O)COP(=O)(O)O
inactive: activation [1] 1% | Potency [2] | Potency [3]

C=CC(C)(CCC=C(C)C)O[C@@H]1O[C@H](CO)[C@@H](O)[C@H](O)[C@H]1O (stereo not given in full)
inactive: activation [1] 3.57% | Potency [2] | Potency [3]

CC(C(O)/C=C/C(C)(C)O)C1CCC2(C)C3C(=O)C=C4C(CCC(O)C4(C)C)C3(C)CCC12C (stereo not given)
inactive: activation [1] -22.3% | Potency [2] | Potency [3]

CC(C)C(N)C(=O)OCCOCn1cnc2c(=O)[nH]c(N)nc21 (stereo not given)
inactive: activation [1] 8.93% | Potency [2] | Potency [3]

CC(=O)O[C@@H](CO[C@@H]1O[C@H](CO)[C@H](O)[C@H](O)[C@H]1O)[C@]1(C)C=C2CC[C@@H]3C(C)(C)[C@@H](O)CC[C@@]3(C)[C@@H]2CC1
inactive: activation [1] 18.3% | Potency [2] | Potency [3]

Cn1ccnc1CCOC(c1cc2nccc(C(=O)O)c2[nH]1)c1ccccc1Cl (stereo not given)
inactive: activation [1] -5% | Potency [2] | Potency [3]

C[C@@H]1O[C@@H](O[C@H]2[C@H](OC(=O)[C@]34CCC(C)(C)C[C@H]3C3=CCC5[C@@]6(C)C[C@@H](O)[C@@H](O)[C@@](C)(CO)C6[C@H](O)C[C@@]5(C)[C@]3(C)CC4)OC[C@H](O)[C@@H]2O)[C@H](O)[C@H](O)[C@H]1O[C@@H]1OC[C@@H](O)[C@H](O[C@H]2O[C@H](C)[C@@H](O)[C@H](O)[C@@H]2O)[C@H]1O (stereo not given in full)
inactive: activation [1] -2.68% | Potency [2] | Potency [3]

C=CC(C)(O)CC/C=C(\C)C(=O)OC1C(O)C(CO)OC(OC(=O)C23CCC(C)(C)CC2C2=CCC4C5(C)CCC(OC6OC(COC7OCC(OC(C)=O)C(O)C7OC7OC(COC(C)=O)C(O)C(O)C7O)C(O)C(O)C6O)C(C)(C)C5CCC4(C)C2(C)C(O)C3O)C1OC1OCC(OC2OCC(O)C(OC3OCC(O)C(O)C3O)C2O)C(O)C1O (stereo not given)
inactive: activation [1] -9.16% | activity change, negative = inhibition [2] 5.34% [at 11.2 µM] | activity change, negative = inhibition [3] 15% [at 11.2 µM]

CC1=C2CC(=O)C(C)CC/C=C(\C)CC2(O)OC1=O (stereo not given)
inactive: activation [1] -1.53% | Potency [2] | Potency [3]

O=C(/C=C/c1ccc(O)cc1)O[C@H]1[C@H](OC2CCCCC2O)O[C@H](CO)[C@@H](O)[C@@H]1O (stereo not given in full)
inactive: activation [1] -11.5% | Potency [2] | Potency [3]

CC1NC(=O)CCCNC(=O)C(Cc2c[nH]c3ccccc23)NC(=O)C(C)NC(=O)C(C(C)C)NC(=O)C(C(C)c2ccccc2)NC(=O)C(C(C)C)NC1=O (stereo not drawn) (cyclo([GABA]AV[ξPhe(βξ-Me)]VAW); configuration not given here)
inactive: activation [1] 6.11% | Potency [2] | Potency [3]

Cc1ccc(F)cc1C(=O)Nc1ccc(C(=O)N2Cc3cccn3Cc3ccccc32)c(Cl)c1
inactive: activation [1] 1.67% | Potency [2] | Potency [3]

CC(=O)c1ccc(O[C@@H]2OC[C@@H](O)[C@H](O)[C@H]2O[C@]2(CO)O[C@H](CO)[C@@H](O)[C@@H]2O)c(O)c1
inactive: activation [1] -9.92% | Potency [2] | Potency [3]

N=c1nc2n(cc1F)C1OC(CO)C(O)C1O2 (stereo not given)
inactive: activation [1] 0.333% | Potency [2] | Potency [3]

C[C@H](/C=C/[C@@]1(O)[C@H](C)CC(=O)CC1(C)C)O[C@@H]1O[C@H](CO[C@@H]2OC[C@@H](O)[C@H](O)[C@H]2O)[C@@H](O)[C@H](O)[C@H]1O
inactive: activation [1] -6.11% | Potency [2] | Potency [3]

C[C@@]12C(=O)N(c3ccc(C(=O)Nc4cccc5cccnc45)cc3)C(=O)[C@@H]1[C@@H]1C=C[C@H]2C1
inactive: activation [1] 18.3% | Potency [2] | Potency [3]

COc1ccc(S(=O)(=O)Nc2cc(Cl)cc(Cl)c2OC)cc1N1CCNCC1
inactive: activation [1] 8.04% | Potency [2] | Potency [3]

— PubChem BioAssay (NCATS)
